In PubChem BioAssay AID1347415 (National Center for Advancing Translational Sciences (NCATS), 2020):
Inconclusive results are not listed. Values without a mark were called inactive. Active and inactive are the calls of the source. Calls follow the shape of the dose curve; as a rule, active = well fitted inhibition curve with a large enough effect; inconclusive = small, poorly fitted or top-dose-only effect; inactive = no such curve, though single readings can be large or run the other way.

Experiment: qHTS to identify inhibitors of the type 1 interferon - major histocompatibility complex class I in skeletal muscle: tertiary screen by RT-qPCR
Settings: C25cl48 human myoblasts, IFN-beta, HLA-B RT-qPCR, 24 h; series mostly up to 49.8 µM; activity change, negative = inhibition: at the top concentration
Source text: Assay Submitter (PI): Travis B. Kinder Ph.D. & James Inglese Ph.D. Assay Development and Screening Technology Laboratory (ADST) National Center for Advancing Translational Sciences (NCATS), Rockville, MD National Institute of Health (NIH), Bethesda, Maryland Idiopathic inflammatory myopathies, collectively referred to as myositis, are a group of rare autoimmune diseases characterized by skeletal muscle inflammation, weakness, and usually accompanied by systemic pathologies of the skin, lungs, or vasculature. Current immunosuppressive therapies and glucocorticoids are often not curative and are accompanied by harsh side effects, especially in children with juvenile myositis. We initiated a drug repurposing and development program to identify more targeted, less toxic therapeutics to treat myositis. Although its cause is not known, muscle from a subset of patients have an abundance of the inflammatory type 1 interferon (IFN) and a down-stream product major histocompatibility complex class I (MHC class I), which are both thought to contribute to damage and weakness. We conducted quantitative high throughput screening (qHTS) on 6,576 compounds (4,679 unique) through a series of cell-based assays to identify those that inhibit the IFN-stimulated expression of MHC class I in muscle precursor cells (myoblasts). The compound identification and evaluation strategy utilized a primary screen with reporter-tagged MHC class I in genome-engineered myoblasts, ATP content counter screen for viability, HLA-ABC immunofluorescence secondary screen, and HLA-B RT-qPCR tertiary screen. To determine if active compounds identified by qHTS in HLA-B HiBit reporter cells, and confirmed by HLA-ABC immunofluorescence, can inhibit the transcription of HLA-B mRNA, compounds were assayed by RT-qPCR. Briefly, 62 compounds identified from primary, counter, and secondary screening as inhibitory with minimal cytotoxicity were dispensed into 384-well plates using acoustic dispensing in a 6-point, 1:7 titration with a high final concentration of 10 uM. Normal immortalized human myoblasts C25cl48 were added to the plate with 4.0 ng/ml human IFN-beta for 24 hours, and cells were harvested and assayed by the Cells-to-Ct kit with TaqMan assays (Thermo Fisher).
PROTOCOL TABLE (as described by Inglese et al., 2007) SEQUENCE No. (e.g., 1, 2, 3, etc.); […] (e.g., Cells, Incubation, Reagent, etc.); VALUE; DESCRIPTION 0; Compounds; 150 nl; Follow-up compounds dispensed at 150 nl/well with Labcyte Echo 655 acoustic dispenser into one Corning white/clear bottom, high base TC 384-well plates (3765) 1a; Cells; 30 uL; Using a p200 manual pipette, seed 780 cells/well into 1 plate in 30 ul/well of iHSKM growth medium without dexamethasone into columns wells A1-A6. […]
With `C[C@]12C=CC(=O)C=C1CC[C@@H]1[C@@H]2[C@@H](O)C[C@@]2(C)[C@H]1CC[C@]2(O)C(=O)CO` the “activity change, negative = inhibition” value was -28.8%.
With `CCS(=O)(=O)N1CCN(c2ccc(Nc3ncc(C(N)=O)c(NC4CC4)n3)cc2)CC1` the Potency was 5.83 µM (active).
For `CN1CCN(c2cccc(Nc3nc4c(-c5ccc(S(C)(=O)=O)cc5)cccn4n3)c2)CC1`, the Potency was 8.23 µM (active).
With `C=CCNC1=C2C[C@@H](C)C[C@H](OC)[C@H](O)[C@@H](C)/C=C(\C)[C@H](OC(N)=O)[C@@H](OC)/C=C\C=C(/C)C(=O)NC(=CC1=O)C2=O` the “activity change, negative = inhibition” value was -32.6%.
With `Cc1cc(Nc2nc(N[C@@H](C)c3ncc(F)cn3)ncc2Cl)n[nH]1` the Potency was 4.13 µM (active).
With `O=C(/C=C/c1ccc(CN(CCO)CCc2c[nH]c3ccccc23)cc1)NO` the Potency was 0.116 µM (active).
With `OC1CCC(Oc2cccc3cnc(Nc4ccc5nc[nH]c5c4)nc23)CC1` (configuration not stated) the Potency was 0.654 µM (active).
In the case of `Cc1ccc(NC(=O)NCc2ccc3c(c2)CN(C2CCC(=O)NC2=O)C3=O)cc1Cl` (configuration not stated), the “activity change, negative = inhibition” value is reported as -1.86%.
In the case of `Cc1ncsc1-c1ccc([C@H](C)NC(=O)[C@@H]2C[C@@H](O)CN2C(=O)[C@@H](NC(=O)COCCCOCCNC(=O)C[C@@H]2N=C(c3ccc(Cl)cc3)c3c(sc(C)c3C)-n3c(C)nnc32)C(C)(C)C)cc1`, the “activity change, negative = inhibition” value is reported as -104%.
In the case of `Cc1ccc(-c2ncn(-c3ccc(Nc4nccc(-c5cccc(N6CCOCC6)c5)n4)cc3)n2)cn1`, the Potency is reported as 1.46 µM (active).
For `COc1cccc2c1C(=O)c1c(O)c3c(c(O)c1C2=O)C[C@@](O)(C(=O)CO)C[C@@H]3O[C@H]1C[C@H](N)[C@H](O)[C@H](C)O1`, the Potency was 1.04 µM (active).
With `Cc1cc(O)c(-c2ccc([C@@H](C)CN(C)C)cc2)c2c1[nH]c(=O)c1sccc12` the Potency was 0.0519 µM (active).
For `NC(=O)Nc1sc(-c2ccc(F)cc2)cc1C(N)=O`, the Potency was 10.4 µM (active).
For `Cc1ccc([N+](=O)[O-])cc1S(=O)(=O)N(C)/N=C/c1cnc2ccc(Br)cn12`, the Potency was 0.232 µM (active).
In the case of `CCN(CC)Cc1ccc2cc(COC(=O)Nc3ccc(C(=O)NO)cc3)ccc2c1`, the Potency is reported as 4.13 µM (active).
In the case of `Cc1[nH]c2ccccc2c1CCNCc1ccc(/C=C/C(=O)NO)cc1`, the Potency is reported as 0.0292 µM (active).
With `CC(=O)c1cnc2ccc(-c3cc(Cl)c(O)c(Cl)c3)nc2c1NC1CCC(CN(C)C)CC1` (configuration not stated) the Potency was 0.116 µM (active).
In the case of `N#CCC1(n2cc(-c3ncnc4[nH]ccc34)cn2)CN(C2CCN(C(=O)c3ccnc(C(F)(F)F)c3F)CC2)C1`, the Potency is reported as 3.68 µM (active).
For `Cc1cc(Nc2cc(NC(=O)c3c(Cl)cccc3Cl)ccn2)nc(N)n1`, the Potency was 4.63 µM (active).
With `OCCCNc1cc(-c2ccnc(Nc3cccc(Cl)c3)n2)ccn1` the Potency was 0.116 µM (active).
For `CC(=O)OCC(=O)[C@@]12OC(C)(C)O[C@@H]1C[C@H]1[C@@H]3C[C@H](F)C4=CC(=O)C=C[C@]4(C)[C@@]3(F)[C@@H](O)C[C@@]12C`, the “activity change, negative = inhibition” value was -29.4%.
In the case of `N#CC[C@H](C1CCCC1)n1cc(-c2ncnc3[nH]ccc23)cn1`, the Potency is reported as 1.64 µM (active).
For `CC(=O)c1ccc2c(c1)c1cc(C(C)=O)ccc1n2CCNC(C)C`, the Potency was 1.84 µM (active).
In the case of `O=C(Nc1nc2cccc(-c3ccc(CN4CCS(=O)(=O)CC4)cc3)n2n1)C1CC1`, the Potency is reported as 18.4 µM (active).
For `C[C@@]12O[C@@H](C[C@]1(O)CO)n1c3ccccc3c3c4c(c5c6ccccc6n2c5c31)CNC4=O`, the Potency was 2.6 µM (active).
For `C[C@H]1C[C@@H]2[C@H]([C@@H](O)C[C@@]3(C)[C@H]2CC[C@]3(O)C(=O)CO)[C@@]2(C)C=CC(=O)C=C12`, the “activity change, negative = inhibition” value was -18%.
For `CC(C)C[C@H](NC(=O)[C@H](CCc1ccccc1)NC(=O)CN1CCOCC1)C(=O)N[C@@H](Cc1ccccc1)C(=O)N[C@@H](CC(C)C)C(=O)[C@@]1(C)CO1`, the Potency was 1.84 µM (active).
For `COc1cccc2c1C(=O)c1c(O)c3c(c(O)c1C2=O)C[C@@](O)(/C(CO)=N/NC(=O)CCCCCN1C(=O)C=CC1=O)C[C@@H]3O[C@H]1C[C@H](N)[C@H](O)[C@H](C)O1`, the Potency was 4.63 µM (active).
In the case of `N#CCNC(=O)c1ccc(-c2ccnc(Nc3ccc(N4CCOCC4)cc3)n2)cc1`, the Potency is reported as 23.2 µM (active).
With `CS[C@H]1SC[C@@H]2C(=O)N(C)[C@H](C(C)C)C(=O)OC[C@H](NC(=O)c3cnc4ccccc4n3)C(=O)N[C@H](C)C(=O)N(C)[C@H]1C(=O)N(C)[C@H](C(C)C)C(=O)OC[C@H](NC(=O)c1cnc3ccccc3n1)C(=O)N[C@H](C)C(=O)N2C` the “activity change, negative = inhibition” value was -135%.
In the case of `C=C1C(=O)O[C@@H]2[C@H]3O[C@]3(C)CCC=C(C)CC[C@@H]12`, the Potency is reported as 16.4 µM (active).
In the case of `CN1CCN(Cc2ccc(NC(=O)Nc3ccc(Oc4cc(NC(=O)C5CC5)ncn4)cc3)cc2C(F)(F)F)CC1`, the Potency is reported as 0.146 µM (active).
For `Cc1nc(Nc2n[nH]c3c2CN(C(=O)N[C@H](CN(C)C)c2ccccc2)C3(C)C)c2sccc2n1`, the Potency was 1.84 µM (active).
With `COc1ccc(-c2nc(N3CCOCC3)c3sc(CN(C)c4ncc(C(=O)NO)cn4)cc3n2)cn1` the Potency was 0.0232 µM (active).
With `c1cc(Nc2cc(C3CC3)[nH]n2)nc(Nc2ccc3nc[nH]c3c2)n1` the Potency was 0.654 µM (active).
For `CC1=C(CO)C(=O)O[C@@H]([C@@H](C)[C@H]2CC[C@H]3[C@@H]4C[C@H]5O[C@]56[C@@H](O)C=CC(=O)[C@]6(C)[C@H]4CC[C@]23C)C1`, the Potency was 1.3 µM (active).
In the case of `NC(=O)c1cnc2[nH]ccc2c1NC1C2CC3C[C@H]1CC(O)(C3)C2` (some centres not stated), the Potency is reported as 1.64 µM (active).
